According to PubChem BioAssay AID485346 (Sanford-Burnham Center for Chemical Genomics, 2010):
The campaign covered roughly 330,000 compounds. About 10,000 (3%) were called active. Only a selection was taken, and actives are over-represented in it overall. Values without a mark were called inactive.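 Rule for the calls: active = inhibition of at least 50% at 8 µM in the primary screen; inactive = the rest.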

Target: Protein Mdm4 (Homo sapiens) + E3 ubiquitin-protein ligase Mdm2 (Homo sapiens) (UniProt O15151+Q00987)
Experiment: disruptors of Mdm2/MdmX RING complex – cell-based, luminescence, split luciferase, SaOS-2, uHTS, primary screen (AID 485346)
Settings: SaOS-2 split-luciferase Mdm2/MdmX complementation, at 8 µM, active compounds read high

Chain of Protein Mdm4 (Homo sapiens) + E3 ubiquitin-protein ligase Mdm2 (Homo sapiens) (O15151 whole entry, looked up): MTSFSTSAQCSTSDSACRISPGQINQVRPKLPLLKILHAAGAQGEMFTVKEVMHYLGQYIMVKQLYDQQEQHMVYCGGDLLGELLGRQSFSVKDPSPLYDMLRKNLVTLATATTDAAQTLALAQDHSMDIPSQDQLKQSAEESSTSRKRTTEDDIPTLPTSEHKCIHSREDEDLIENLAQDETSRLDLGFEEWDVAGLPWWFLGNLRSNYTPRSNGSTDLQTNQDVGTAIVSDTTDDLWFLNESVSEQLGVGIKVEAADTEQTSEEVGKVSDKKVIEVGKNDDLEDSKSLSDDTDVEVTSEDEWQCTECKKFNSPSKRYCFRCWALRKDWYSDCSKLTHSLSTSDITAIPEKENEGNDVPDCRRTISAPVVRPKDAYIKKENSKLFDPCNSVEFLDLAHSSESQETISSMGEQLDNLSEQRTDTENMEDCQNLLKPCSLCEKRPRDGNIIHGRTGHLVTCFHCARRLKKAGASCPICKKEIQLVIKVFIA
Chain of Protein Mdm4 (Homo sapiens) + E3 ubiquitin-protein ligase Mdm2 (Homo sapiens) (Q00987 whole entry, looked up): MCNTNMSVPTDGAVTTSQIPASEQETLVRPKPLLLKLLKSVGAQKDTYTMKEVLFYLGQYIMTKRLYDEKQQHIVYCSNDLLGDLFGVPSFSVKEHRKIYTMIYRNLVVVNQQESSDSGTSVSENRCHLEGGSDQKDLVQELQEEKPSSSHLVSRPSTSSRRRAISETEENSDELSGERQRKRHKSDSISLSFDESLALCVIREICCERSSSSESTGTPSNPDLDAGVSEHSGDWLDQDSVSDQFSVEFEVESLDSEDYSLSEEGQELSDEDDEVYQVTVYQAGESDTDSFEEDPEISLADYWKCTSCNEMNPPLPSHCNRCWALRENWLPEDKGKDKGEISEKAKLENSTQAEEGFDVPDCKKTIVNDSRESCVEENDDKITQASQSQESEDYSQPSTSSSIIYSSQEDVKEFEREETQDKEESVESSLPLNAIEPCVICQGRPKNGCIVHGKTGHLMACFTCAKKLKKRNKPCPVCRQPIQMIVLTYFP

Compound | inhibition
CC1CN(C(=O)CCC(=O)NCCCN2CCC(Cc3ccccc3)CC2)c2cc(Cl)ccc2O1 (stereo not given) | 90.6% (active)
CC1(C)C=Cc2c(ccc3c2OC[C@@H](c2ccc(O)cc2O)C3)O1 | -97.4%
Cc1nc2nc(SCC(=O)Nc3cccc(F)c3)[nH]c2cc1Br | 23.9%
Cc1[nH]n(-c2ccc([N+](=O)[O-])cc2)c(=O)c1C=NCCN1CCN(C(=O)c2ccccc2F)CC1 | -5.19%
COc1ccccc1C(=O)NC(=S)NC12CC3CC(CC(C3)C1)C2 | 63.6% (active)
O=C(CN1CCOCC1)Nc1cccc([N+](=O)[O-])c1 | 14.4%
Cc1ccc2nc(-c3ccncc3)cc(C(=O)Nc3ccc(OC(F)F)cc3)c2c1 | 37.3%
OCC1(CCOc2ccccc2)CCN(Cc2cn[nH]c2-c2ccccc2)CC1 | 12.6%
CCCCCN(C(=O)CCC(=O)OCC(=O)NC1CCC(C)CC1)c1c(N)n(CCCC)c(=O)[nH]c1=O (stereo not given) | -18.6%
CCN(C[C@H]1N[C@@](Cc2ccccc2)(C(=O)OC)[C@H]2C(=O)N(Cc3ccccc3)C(=O)[C@@H]12)C(=O)c1ccc(C)cc1 | 0.772%
COc1cccc(OC)c1C(=O)Nc1sc2c(c1C(N)=O)CCCC2 | 19%
CCc1cc2c(N3CCN(c4nnc(CC)s4)CC3)ncnc2s1 | 29.4%
COCc1c(C(=O)N/N=C(\C)c2ccncc2)nnn1-c1nonc1N | -11.6%
COc1ccc(C(C[N+](=O)[O-])n2nc(C)cc2C)cc1 (stereo not given) | 69.3% (active)
C=C(C)C(=O)Nc1cccc(C(C)=O)c1 | 20.2%
Nc1cccc(CCc2nc3ccccc3[nH]2)c1 | -30.8%
O=C(C1=C[C@H](c2coc3ccccc3c2=O)C[C@H](OCc2ccc(CO)cc2)O1)N1CCN(Cc2ccccc2)CC1 | 8.82%
Cc1c(C(=O)Nc2cccc(Cl)c2)cn2c(nc3ccccc32)c1C#N | 60.3% (active)
CC(C)NC(=O)C(=O)NCCCOC(C)C | 7.36%
COc1ccc(Br)c2c1C(=O)CC2 | 7.81%

Compound | inhibition
Cc1cc(C)nc(NC(=O)c2cccc([N+](=O)[O-])c2)c1 | 1.76%
CC(C)Nc1ncnc2c1nnn2Cc1ccccc1 | -2.35%
COc1ccc(CNC(=O)[C@H](Cc2c[nH]c3ccccc23)NC(C)=O)cc1OC | 10.9%
CCOC(=O)C(C)n1nc(-c2ccccc2)c2ccccc2c1=O (stereo not given) | 7.24%
C=CCOc1ccc(C(=O)Nc2ccccc2C(=O)N2CCCC2)cc1 | 2.51%
CCCCCNC(=O)C1c2ccccc2Oc2ccccc21 | -5.28%
O=C(COC(=O)C1(c2ccc(F)cc2)CCCC1)N1CCNC1=O | 1.73%
O=C(CN1C(=O)/C(=C\c2ccccc2F)SC1=S)Nc1nc2ccccc2s1 | -22.4%
CCN1C(=O)N[C@@H](c2ccccc2)C(C(=O)OC)=C1C | 6.41%
CCC(=O)N(CCc1ccccc1)Cc1cc2cc(C)ccc2[nH]c1=O | -5.57%
CS(=O)(=O)N(CC(=O)Nc1ccc(Cl)c(Cl)c1)C1CCCCC1 | 11.5%
CCS(=O)(=O)c1ccc2c(c1)N(S(=O)(=O)c1ccccc1)CC(C(=O)O)O2 (stereo not given) | -32%
Cc1c(Cl)cccc1NC(=S)NCC(O)c1ccccc1 (stereo not given) | -14.3%
CSc1nnc2ccc(-c3ccc(C)cc3)nn12 | 34.9%
COc1ccc(N2CCN(CCNC(=O)Nc3cc(Cl)ccc3Cl)CC2)cc1 | 14.4%
COc1cc(C(=O)NCc2nnc(SCC(=O)Nc3nc4ccc(C)cc4s3)o2)cc(OC)c1OC | 53.5% (active)
Cc1cccc(NC(=O)C(C)SCc2ccccc2)c1 (stereo not given) | 0.19%
CCOC(=O)c1c(-c2cccc(C)c2)csc1NC(=O)c1c(-c2ccccc2)noc1C | 94.3% (active)
O=C(CN1CCCSc2ccccc21)N1CCN(S(=O)(=O)c2ccccc2)CC1 | -4.66%
O=P(O)(CN1CCCCCC1)C1Cc2ccccc2C1 | 10.7%

Compound | inhibition
O=C(COC(=O)c1cc(-c2cccs2)nn1-c1ccccc1)Nc1cc([N+](=O)[O-])ccc1Cl | -2.96%
Cc1ccc(-c2cccc([C@H]3[C@@H]4C=CC[C@@H](C)[C@@H]4C(=O)N3Cc3ccccc3)c2)cc1 | 69.8% (active)
Cc1cccc(N2Cc3ccccc3C2=NC(=O)c2ccc(Cl)nc2)c1 | 1.07%
COc1ccc(NC(=O)CN(C)C(=O)/C=C/c2cn(Cc3ccccc3)nc2-c2cccnc2)cc1 | 9.31%
COCc1[nH]nc2c1C(C1C=CCCC1)C(C#N)=C(N)O2 (stereo not given) | 23.8%
O=C(Cn1cnc2c(nnn2Cc2ccc(F)cc2)c1=O)NCc1ccc2c(c1)OCO2 | 7.94%
COC(=O)[C@]1(C)N[C@H](CN(C)C(=O)c2ccc(C(C)(C)C)cc2)[C@@H]2C(=O)N(C)C(=O)[C@@H]21 | 4.61%
O=C(CCCN1C(=O)/C(=C/c2cccs2)SC1=S)Nc1ccc(O)cc1 | 62.6% (active)
COCCN1C(=O)N[C@@H](c2ccccc2)C(C(=O)OC)=C1C | -16.5%
COc1ccc(N2CCC(CNC(=S)Nc3c(C)cccc3C)C2)cc1 (stereo not given) | 0.075%
O=C(Nc1cc(Cl)ccc1N1CCOCC1)c1ccc(N2CCCC2=O)cc1 | 12.9%
CCc1ccccc1NC(=O)c1ccc2c(c1)CCN2S(C)(=O)=O | 24.8%
COC(=O)c1ccc(C23CC4(C2)[C@H](CN(Cc2cccnc2)[C@@H]4c2ccccc2)C3c2ccc(Cl)nc2)cc1 (stereo not given in full) | 21.5%
COc1ccc(C)cc1NC(=O)c1cc(-c2ccccc2)nc2c1cnn2C(C)C | 11.5%
CC(=O)C1=C(C)NC2=C(C(=O)CC(C)(C)C2)C1C (stereo not given) | 14.7%
COc1cccc2sc(N(CCCN(C)C)C(=O)CCS(=O)(=O)c3ccccc3)nc12 | 73.6% (active)
CC(=O)NNc1cc(=O)c2c(=O)n(C)c(=O)n(C)c2[nH]1 | -7.44%
C=CCn1c(C)cc(C(=O)CN2C(=O)c3ccccc3C2=O)c1C | 68% (active)
CCC(C)N1C(=O)S/C(=C/c2ccc(Sc3nc4ccccc4[nH]3)o2)C1=O (stereo not given) | 89.2% (active)
CC(C)c1cc(C(=O)N/N=C/C(Br)=C/c2ccccc2)n[nH]1 | 66.1% (active)
